{
  "source": "PubChem BioAssay (EPA / NIEHS)",
  "note": "Inconclusive results are not listed. Active and inactive are the calls of the source. Rule for the calls: active = hit-call score of the fitted dose curve at least 0.9, where 1 is the maximum; inconclusive = response in the unintended direction; inactive = score below 0.9.",
  "data": [
    {"read-out": "sulfotransferase (SULT2A), SULT2A1 (gene 6822)", "assay": "CLD_SULT2A_24hr: CellzDirect (CLD) Gene Expression Assay for sulfotransferase (SULT2A) at 24 hours (AID 2283694);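 for AC50: potency for increased SULT2A1 mRNA level as induction over DMSO baseline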", "description": "CLD_24hr is a cell-based, multiplexed-readout assay that uses hepatocyte, a human liver primary cell, with measurements taken at 24 hours after chemical dosing in a 96-well plate.CLD_SULT2A_24hr is one of 16 assay component(s) measured or calculated from the CLD_24hr assay. It is designed to make measurements of mRNA induction, a form of inducible reporter, as detected with chemiluminescence signals by Quantitative Nuclease Protection Assay (qNPA) technology.Data from the assay component CLD_SULT2A_24hr was analyzed at the endpoint, CLD_SULT2A_24hr, in the positive analysis fitting direction relative to DMSO as the negative control and baseline of activity. Using a type of inducible reporter, gain-of-signal activity can be used to understand changes in the reporter gene as they relate to the gene SULT2A1. Furthermore, this assay endpoint can be referred to as a primary readout. To generalize the intended target to other relatable targets, this assay endpoint is annotated to the transferase intended target family, where subfamily is sulfotransferase.\nHuman hepatocyte cultures were treated daily for two consecutive days with fresh dosing solutions containing appropriate concentrations of the 320 ToxCast chemicals (chemical identities were blinded to CellzDirect and other ToxCast collaborators), vehicle control (0.2% DMSO), and positive control inducers as summarized in Table 1. Due to the large number of treatment groups and chemicals examined, the ToxCast chemicals were divided into two groups (spanning two independent cultures of hepatocytes from separate donor preparations (Hu778: ToxCast plates 1 and 2; Hu776: ToxCast plates 3 and 4). Each preparation of human hepatocyte cultures was treated with respective vehicle control, medium only control, set of six positive controls/reference chemicals for the five hepatic receptor pathways, and a subset of eight of the ToxCast chemicals (indoxacarb, pyrithiobac-sodium, norflurazon, cyhalofop-butyl, methomyl, thiram, acetochlor, and propiconazole). These replicate data, coupled with internal replicates designed within the blinded ToxCast chemical library, provided additional data to evaluate interindividual differences between hepatocyte preparations and their potential impact on chemical profiles.Cell morphology and integrity were evaluated using phase-contrast microscopy as an indicator of hepatocyte cell health (Tyson & Green, 1987). Cultures for each treatment group (i.e., media, vehicle [0.2% DMSO], positive control inducers [multiple concentrations], and the ToxCast chemicals [multiple concentrations]) were observed and cell morphology was assessed relative to vehicle control cultures at each harvest time point (0, 6, 24, or 48 h). […] Images were evaluated at the conclusion of the study to assess changes in cell integrity and account for the effects of chemical exposure on uncharacteristic changes in concentration-dependent gene expression profiles. The results from these determinations of apparent cytotoxicity were annotated (yes/no) alongside the corresponding qNPA data for reference.At the conclusion of each treatment period, hepatocyte cultures (96-well) were washed with 1 volume of HBSS, lysed by addition of 25 ul ArrayPlate lysis buffer (HTG, Tucson, AZ), and 70 ul/well of Denaturation Oil, denatured by incubation at 95C for 10 min, and frozen at approximately -70C until analysis by nuclease protection assay (qNPA) (Roberts et al., 2007). For qNPA analysis, cell lysates were thawed at 50C for approximately 30 min, qNPA probes were added, and samples were incubated at 95C for 10 min to begin the detection process by denaturing the target RNA, dissociating the duplexes and secondary structure hybridization. At the conclusion of the hybridization period, S1 nuclease reagent was added to each sample to digest all nonprotected nucleotides at 50C for 60-90 min. […]", "values": [
      {"smiles": "CON=C(C(=O)OC)c1ccccc1CON=C(C)c1cccc(C(F)(F)F)c1", "outcome": "inactive"},
      {"smiles": "CCc1cccc(CC)c1N(COC)C(=O)CCl", "outcome": "inactive"},
      {"smiles": "CC(C)=CC1C(C(=O)OCN2C(=O)C3=C(CCCC3)C2=O)C1(C)C", "note": "(stereo not given)", "outcome": "inactive"},
      {"smiles": "Nc1nc(N)nc(NC2CC2)n1", "outcome": "inactive"},
      {"smiles": "CCCCN(CC)c1c([N+](=O)[O-])cc(C(F)(F)F)cc1[N+](=O)[O-]", "outcome": "inactive"},
      {"smiles": "CCOP(=O)(OCC)Oc1cc(C)nc(C(C)C)n1", "outcome": "inactive"},
      {"smiles": "CCOP(=O)(NC(C)C)Oc1ccc(SC)c(C)c1", "note": "(stereo not given)", "outcome": "inactive"},
      {"smiles": "CSc1nc(NC(C)C)nc(NC(C)C)n1", "outcome": "inactive"},
      {"smiles": "CSC1=N[C@@](C)(c2ccccc2)C(=O)N1Nc1ccccc1", "outcome": "inactive"},
      {"smiles": "CCOP(=S)(OCC)Oc1ccc([N+](=O)[O-])cc1", "outcome": "inactive"},
      {"smiles": "CCCCOC(=O)[C@@H](C)Oc1ccc(Oc2ccc(C#N)cc2F)cc1", "outcome": "inactive"},
      {"smiles": "CC1(C(=O)Nc2ccc(O)c(Cl)c2Cl)CCCCC1", "outcome": "inactive"},
      {"smiles": "COc1cc(OC)nc(Sc2cccc(Cl)c2C(=O)O)n1", "outcome": "inactive"},
      {"smiles": "CC(Oc1cccc(Cl)c1)C(=O)O", "note": "(stereo not given)", "outcome": "inactive"},
      {"smiles": "COc1ccc(C(=CC(=O)N2CCOCC2)c2ccc(Cl)cc2)cc1OC", "outcome": "inactive"},
      {"smiles": "CC(=NC#N)N(C)Cc1ccc(Cl)nc1", "outcome": "inactive"},
      {"smiles": "C[Si](Cn1cncn1)(c1ccc(F)cc1)c1ccc(F)cc1", "AC50": "20 µM (active)"},
      {"smiles": "Cc1ccn2nc(S(=O)(=O)Nc3c(F)cccc3F)nc2n1", "outcome": "inactive"},
      {"smiles": "C#CC(C)(C)NC(=O)c1cc(Cl)cc(Cl)c1", "outcome": "inactive"},
      {"smiles": "CN1COCN(Cc2cnc(Cl)s2)C1=N[N+](=O)[O-]", "outcome": "inactive"},
      {"smiles": "Cc1nn(-c2cc(NS(C)(=O)=O)c(Cl)cc2Cl)c(=O)n1C(F)F", "outcome": "inactive"},
      {"smiles": "CCc1cccc(C)c1N(C(=O)CCl)C(C)COC", "note": "(stereo not given)", "outcome": "inactive"},
      {"smiles": "CCNc1nc(Cl)nc(NC(C)(C)C#N)n1", "outcome": "inactive"},
      {"smiles": "O=C(O)c1cc(Oc2ccc(C(F)(F)F)cc2Cl)ccc1[N+](=O)[O-]", "outcome": "inactive"},
      {"smiles": "C#CCC1=C(C)C(OC(=O)C2C(C=C(C)C)C2(C)C)CC1=O", "note": "(stereo not given)", "outcome": "inactive"},
      {"smiles": "CC[C@H](C)[C@H]1O[C@]2(C=C[C@@H]1C)C[C@@H]1C[C@@H](C/C=C(\\C)[C@@H](O[C@H]3C[C@H](OC)[C@@H](O[C@H]4C[C@H](OC)[C@@H](NC)[C@H](C)O4)[C@H](C)O3)[C@@H](C)/C=C/C=C3\\CO[C@@H]4[C@H](O)C(C)=C[C@@H](C(=O)O1)[C@]34O)O2", "AC50": "0.336 µM (active)"},
      {"smiles": "CCC(=O)Nc1ccc(Cl)c(Cl)c1", "outcome": "inactive"},
      {"smiles": "CCC(CC)Nc1c([N+](=O)[O-])cc(C)c(C)c1[N+](=O)[O-]", "outcome": "inactive"},
      {"smiles": "CCCOc1nn(C(=O)NS(=O)(=O)c2ccccc2C(=O)OC)c(=O)n1C", "outcome": "inactive"},
      {"smiles": "COP(=O)(OC)SCn1c(=O)oc2cc(Cl)cnc21", "outcome": "inactive"},
      {"smiles": "C=C(C)[C@H]1Cc2c(ccc3c2O[C@@H]2COc4cc(OC)c(OC)cc4[C@@H]2C3=O)O1", "AC50": "3.88 µM (active)"},
      {"smiles": "CCOP(=S)(OCC)OC(Cl)C(Cl)(Cl)Cl", "note": "(stereo not given)", "outcome": "inactive"},
      {"smiles": "CCOC(=O)COc1cc(-c2nn(C)c(OC(F)F)c2Cl)c(F)cc1Cl", "outcome": "inactive"},
      {"smiles": "CC(COc1ccc(Oc2ccccc2)cc1)Oc1ccccn1", "note": "(stereo not given)", "outcome": "inactive"},
      {"smiles": "CCOP(=S)(Oc1cnc(C(C)(C)C)nc1)OC(C)C", "note": "(stereo not given)", "outcome": "inactive"},
      {"smiles": "CCOP(=S)(OCC)SCCSCC", "outcome": "inactive"},
      {"smiles": "CC1=NNC(=O)N(/N=C/c2cccnc2)C1", "outcome": "inactive"},
      {"smiles": "CCOP(=O)(SC(C)CC)N1CCSC1=O", "note": "(stereo not given)", "outcome": "inactive"},
      {"smiles": "CCCCSP(=O)(SCCCC)SCCCC", "outcome": "inactive"},
      {"smiles": "CN(C)[C@@H]1C(=O)C(C(N)=O)=C(O)[C@@]2(O)C(=O)C3=C(O)c4c(O)cccc4[C@@](C)(O)[C@H]3[C@H](O)[C@@H]12", "outcome": "inactive"}
    ]}
  ]
}
